Consider eight compounds from PubChem BioAssay (NCI).

About 79,000 compounds went through this panel and 15% of them were active in at least one assay; those are over-represented in the sample as a whole. Values without a mark were called inactive. Activity calls are given as the source filed them. Rule as the data show it: active = growth inhibition above about 70%; inactive = the rest.

Test [1] can be described thus: NCI Yeast Anticancer Drug Screen. Data for the rad50 strain (AID 155).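 Also: 0% = growth of vehicle-only cultures of the same strain.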 To be noted: S. cerevisiae rad50 strain growth inhibition, stronger effect = higher value. In a few lines: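 DNA repair mutant yeast, compound exposure, growth read-out; inhibition is taken relative to vehicle.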
The nature of test [2]: NCI Yeast Anticancer Drug Screen. Data for the mec2-1 strain (AID 157). As to conditions: S. cerevisiae mec2-1 strain, stronger effect = higher value. A digest of the protocol:
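Test agents were screened against the mec2-1 yeast strain, with defined DNA repair or cell cycle alteration. Growth was scored as inhibition against vehicle-only controls.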

Test [3] is described as follows: NCI Yeast Anticancer Drug Screen. Data for the sgs1 mgt1 strain (AID 161).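 Also: 0% = growth of cultures given vehicle only.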 To be noted: S. cerevisiae sgs1 mgt1 strain, stronger effect = higher value. A digest of the protocol: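 Inhibition of yeast growth, normalised to vehicle-treated controls, is reported for a strain bearing genetic alterations in DNA damage repair.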
The nature of test [4]: NCI Yeast Anticancer Drug Screen. Data for the cln2 rad14 strain (AID 165).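 Also: 0% = growth equal to vehicle treated cultures.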 As to conditions: S. cerevisiae cln2 rad14 strain, stronger effect = higher value. A digest of the protocol: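 Growth of compound-exposed yeast (cln2 rad14 genotype) measured and expressed as inhibition relative to vehicle.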
Test [5] in a line: NCI Yeast Anticancer Drug Screen. Data for the bub3 strain (AID 167). As to conditions: S. cerevisiae bub3 mutant strain, stronger effect = higher value. A digest of the protocol: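 In this screen, a yeast mutant lacking normal mitotic checkpoint function is challenged with compound. Relative growth versus vehicle gives the inhibition value.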
Test [6] in a line: NCI Yeast Anticancer Drug Screen. Data for the mlh1 rad18 strain (AID 175). To be noted: S. cerevisiae mlh1 rad18 strain growth inhibition, stronger effect = higher value. A digest of the protocol: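 In this whole-cell yeast screen, a strain with altered DNA damage repair is challenged with compound, and its growth is measured against matched vehicle-treated controls.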
The mark [7] stands for this setting: at 5.0 µM (retest, dose inferred, filed as 0.5).
Where [8] appears, read: at 50.0 µM (retest, dose inferred, filed as 5.0).

For the compound `COc1cc2c(oc(=O)c3cc(C)cc(OC)c32)c2c(C3OC(C)C(O)C(C)(O)C3O)ccc(O)c12` (centres undefined), the growth inhibition was 80% (active) in test [1] (setting [7]); 96% (active) in test [1] (setting [8]); 90.2% (active) in test [1] (at 50.0 µM); 72% (active) in test [2] (setting [7]); 97% (active) in test [2] (setting [8]); 89.3% (active) in test [2] (at 50.0 µM). The growth inhibition in test [3] (setting [7]) was 79% (active); in test [3] (setting [8]), 96% (active); in test [3] (at 50.0 µM), 90.4% (active); in test [4] (setting [7]) it was 75% (active); in test [4] (setting [8]), 94% (active); in test [4] (at 50.0 µM) it was 90% (active). For the same compound, the growth inhibition is 83% (active) in test [5] (setting [7]); 97% (active) in test [5] (setting [8]); 89.8% (active) in test [5] (at 50.0 µM); 90% (active) in test [6] (setting [7]); 96% (active) in test [6] (setting [8]); 88.8% (active) in test [6] (at 50.0 µM).

Regarding `CC(Br)C(=O)c1ccc(OCc2ccccc2)cc1` (centres undefined), the growth inhibition in test [1] (setting [7]) was 15%; in test [1] (setting [8]), 84% (active); in test [1] (at 50.0 µM), 90.7% (active); in test [2] (setting [7]), 14%; in test [2] (setting [8]), 99% (active); in test [2] (at 50.0 µM), 94.2% (active). The growth inhibition in test [3] (setting [7]) is 8%; in test [3] (setting [8]), 75% (active); in test [3] (at 50.0 µM), 89.9% (active); in test [4] (setting [7]), 22%; in test [4] (setting [8]), 78% (active); in test [4] (at 50.0 µM), 92.3% (active). Besides, the growth inhibition in test [5] (setting [7]) is 6%; in test [5] (setting [8]), 99% (active); in test [5] (at 50.0 µM), 90% (active); in test [6] (setting [7]), 13%; in test [6] (setting [8]), 94% (active); in test [6] (at 50.0 µM), 77.9% (active).

For the compound `CCCC1c2ccc(O)cc2CC1c1ccc(O)cc1` (centres undefined), the growth inhibition in test [1] (setting [7]) is -1%; in test [1] (setting [8]) it was 99% (active); in test [1] (at 50.0 µM) it was 99.2% (active); in test [2] (setting [7]), -4%; in test [2] (setting [8]) it was 99% (active); in test [2] (at 50.0 µM), 99.4% (active). Moreover, the growth inhibition is -3% in test [3] (setting [7]); 99% (active) in test [3] (setting [8]); 99.5% (active) in test [3] (at 50.0 µM); 11% in test [4] (setting [7]); 99% (active) in test [4] (setting [8]); 52.4% in test [4] (at 50.0 µM). In addition, the growth inhibition in test [5] (setting [7]) was -1%; in test [5] (setting [8]), 99% (active); in test [5] (at 50.0 µM), 98.7% (active); in test [6] (setting [7]) it was 1%; in test [6] (setting [8]), 99% (active); in test [6] (at 50.0 µM) it was 98.5% (active).

Take `CN(C)CC(=O)OCC[N+](C)(C)C`: the growth inhibition was -3% in test [1] (setting [7]); -2% in test [1] (setting [8]); -22.1% in test [1] (at 50.0 µM); -6% in test [2] (setting [7]); -5% in test [2] (setting [8]); -15.1% in test [2] (at 50.0 µM). Besides, the growth inhibition is -3% in test [3] (setting [7]); -3% in test [3] (setting [8]); -12.7% in test [3] (at 50.0 µM); -15% in test [4] (setting [7]); -10% in test [4] (setting [8]); 56.4% in test [4] (at 50.0 µM). Also, the growth inhibition in test [5] (setting [7]) was 6%; in test [5] (setting [8]), 30%; in test [5] (at 50.0 µM) it was 15.4%; in test [6] (setting [7]), -4%; in test [6] (setting [8]) it was 1%; in test [6] (at 50.0 µM), -15.9%.

In the case of `C[N+](C)(CCCCCCOc1c(Br)cc(Br)cc1Br)Cc1ccc(Br)o1`, the growth inhibition in test [1] (setting [7]) was 71% (active); in test [1] (setting [8]), 99% (active); in test [1] (at 50.0 µM), 99.5% (active); in test [2] (setting [7]), 38%; in test [2] (setting [8]), 100% (active); in test [2] (at 50.0 µM), 99.8% (active). Besides, the growth inhibition was 84% (active) in test [3] (setting [7]); 100% (active) in test [3] (setting [8]); 99.8% (active) in test [3] (at 50.0 µM); 40% in test [4] (setting [7]); 99% (active) in test [4] (setting [8]); 99.2% (active) in test [4] (at 50.0 µM). Moreover, the growth inhibition in test [5] (setting [7]) was 61%; in test [5] (setting [8]) it was 99% (active); in test [5] (at 50.0 µM) it was 99.8% (active); in test [6] (setting [7]) it was 83% (active); in test [6] (setting [8]) it was 99% (active); in test [6] (at 50.0 µM) it was 99.7% (active).

In the case of `CC(=O)C(C(=O)CCSCCO)C(SCCO)c1ccc(Cl)c(Cl)c1` (centres undefined), the growth inhibition in test [1] (setting [7]) is -1%; in test [1] (setting [8]), 64%; in test [1] (at 50.0 µM), 59.4%; in test [2] (setting [7]), -3%; in test [2] (setting [8]), 63%; in test [2] (at 50.0 µM), 79% (active). Moreover, the growth inhibition is -1% in test [3] (setting [7]); 81% (active) in test [3] (setting [8]); 71.8% (active) in test [3] (at 50.0 µM); -4% in test [4] (setting [7]); 55% in test [4] (setting [8]); 40.1% in test [4] (at 50.0 µM). The growth inhibition is -6% in test [5] (setting [7]); 70% (active) in test [5] (setting [8]); 62.4% in test [5] (at 50.0 µM); -3% in test [6] (setting [7]); 73% (active) in test [6] (setting [8]); 73.8% (active) in test [6] (at 50.0 µM).

With `Cc1ccc(NC(=O)/C(CC(=O)c2sc(Nc3ccc(Cl)c(Cl)c3)nc2C)=N\Nc2ccc([N+](=O)[O-])cc2[N+](=O)[O-])c(C)c1`, the growth inhibition in test [1] (setting [7]) was 1%; in test [1] (setting [8]), 97% (active); in test [1] (at 50.0 µM), 97.7% (active); in test [2] (setting [7]), -4%; in test [2] (setting [8]), 96% (active); in test [2] (at 50.0 µM), 98.3% (active). Moreover, the growth inhibition in test [3] (setting [7]) was 5%; in test [3] (setting [8]) it was 93% (active); in test [3] (at 50.0 µM), 94.5% (active); in test [4] (setting [7]) it was 0%; in test [4] (setting [8]), 98% (active); in test [4] (at 50.0 µM), 97.1% (active). Moreover, the growth inhibition in test [5] (setting [7]) is -10%; in test [5] (setting [8]), 99% (active); in test [5] (at 50.0 µM) it was 96.8% (active); in test [6] (setting [7]), 5%; in test [6] (setting [8]) it was 96% (active); in test [6] (at 50.0 µM) it was 96.8% (active).

Take `Nc1cc(Cl)ccc1SSc1ccc(Cl)cc1N`: the growth inhibition in test [1] (setting [7]) was 11%; in test [1] (setting [8]) it was 58%; in test [1] (at 50.0 µM) it was 49%; in test [2] (setting [7]) it was 67%; in test [2] (setting [8]) it was 90% (active); in test [2] (at 50.0 µM), 32.5%. Further, the growth inhibition in test [3] (setting [7]) was 46%; in test [3] (setting [8]) it was 65%; in test [3] (at 50.0 µM), 48.6%; in test [4] (setting [7]) it was 22%; in test [4] (setting [8]), 39%; in test [4] (at 50.0 µM) it was -74.8%. Also, the growth inhibition in test [5] (setting [7]) was 58%; in test [5] (setting [8]), 98% (active); in test [5] (at 50.0 µM) it was 50.6%; in test [6] (setting [7]) it was 35%; in test [6] (setting [8]), 51%; in test [6] (at 50.0 µM) it was 73.3% (active).
